A number with no mark means an inactive call.
The molecules below were run on HCC1569 (assay: H1.0 immunofluorescence intensity relative to DMSO (% of DMSO); higher = stronger H1.0 induction, active = 140 or more). Details: concentration: 10 µM; 24 h.
How it was run: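 After 24 h at 37 °C with compounds at 10 µM, in triplicate, HCC1569 and TDF cells were fixed with 3.7% formaldehyde. Immunostaining used a rabbit anti-H1.0 antibody and an AlexaFluor 647 secondary, with DAPI, and six fields per well were imaged at ×10. H1.0 nuclear intensity or cell number is presented as percent of the plate control, from the median of replicates, with HCC1569 values smoothed for positional effects.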
Molecule `N[C@@H](Cc1ccc(O)c(I)c1)C(=O)O` [3-Iodo-L-tyrosine] has an H1.0 immunofluorescence intensity of 88.9.
Molecule `CC(N)=NCCC[C@H](N)C(=O)O.Cl` [L-N5-(1-Iminoethyl)ornithine hydrochloride] has an H1.0 immunofluorescence intensity of 93.3.
Work on `Cc1cn2cc(C(=O)N(C)CCO)cc(N[C@@H]3CCOc4cccc(C)c43)c2n1` yielded an H1.0 immunofluorescence intensity of 106.
In the case of `CC=CC(=O)N(CC)c1ccccc1C` [Crotamiton], the H1.0 immunofluorescence intensity is reported as 104.
With `Clc1ccc(C(Cn2ccnc2)OCc2csc3c(Cl)cccc23)c(Cl)c1.O=[N+]([O-])O` (centres undefined) the H1.0 immunofluorescence intensity was 119.
With `C#CCCCCCCCCCCCCCCCC(=O)O` [17-Octadecynoic acid] the H1.0 immunofluorescence intensity was 99.4.
In the case of `CC1COc2c(C3(N)CC3)c(F)cc3c(=O)c(C(=O)O)cn1c23` (centres undefined) [Pazufloxacin], the H1.0 immunofluorescence intensity is reported as 104.
In the case of `CCCCCCCCc1ccc(CCC(N)(CO)CO)cc1.Cl`, the H1.0 immunofluorescence intensity is reported as 173 (active).
Molecule `COc1ccc2cc1Oc1ccc(cc1)CC1c3cc(c(OC)cc3CCN1C)Oc1c(OC)c(OC)c(OC)c3c1C(C2)N(C)CC3` (centres undefined) [Hernandezine] has an H1.0 immunofluorescence intensity of 110.
`O=Nc1ccc2oc(=O)ccc2c1` [6-Nitroso-1,2-benzopyrone] showed an H1.0 immunofluorescence intensity of 101.
`O=C(NC(Cc1ccccc1)C(=O)CCl)OCc1ccccc1` [Z-L-Phe chloromethyl ketone] gave an H1.0 immunofluorescence intensity of 116.
For `Cc1oncc1C(=O)Nc1ccc(C(F)(F)F)cc1` [Leflunomide], the H1.0 immunofluorescence intensity was 101.
`CC(C)CCNC(C)C1CCC2C3CC=C4CC(O)CCC4(C)C3CCC12C` (centres undefined) [22-Azacholesterol] gave an H1.0 immunofluorescence intensity of 110.
In the case of `CC(C)c1cc(C(C)C)c(-c2csc(N(CCN(C)C)Cc3cccnc3)n2)c(C(C)C)c1`, the H1.0 immunofluorescence intensity is reported as 146 (active).

Source: the supplement of paper PMC7156485
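Note: TDF is a line of transformed human dermal fibroblasts of mesenchymal origin.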
